Measurements taken from PubChem BioAssay AID1159580 (chemical genetic matrix, 2015).
Several values for one entry are separate records, joined by “and”; a condition that tells them apart may be missing. Identical values can stand only once. Hit rate of the full screen: of about 5,500 compounds, about 2,000 (36%) were called active. Another 18% or so got no clear call; they are omitted. Cut-off read from the data, not from the text of the source: active = normalized growth mostly below about 0.91 (no sharp cut-off); inconclusive = no clear call, values can overlap the other calls; inactive = mostly above about 0.92. This is one part of the list.

Experiment: chemical genetic growth profiling, strain panel (AID 1159580);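 note: tested at 20 µM; growth read once vehicle control cultures reached saturation at 30 °C; 1 = growth at the plate median or of vehicle wells; lower values mean less growth of the strain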
Conditions: S. cerevisiae deletion strains, growth OD

Measured: normalized growth

Cc1ccccc1C(OCCN(C)C)c1ccccc1 (centres undefined)
inactive: locus YAL021C, strain ccr4, hits give low values 0.977 | locus YAL026C, strain drs2, hits give low values 1 | locus YAL030W, strain snc1, hits give low values 1 | locus YAL040C, strain CLN3, hits give low values 0.992 | locus YBL061C, strain skt5, hits give low values 1 | locus YBR009C, strain hhf1, hits give low values 0.996 | locus YBR021W, strain FUR4, hits give low values 0.913 | locus YBR023C, strain chs3, hits give low values 1.01 | locus YBR171W, strain sec66, hits give low values 1.01 | locus YBR229C, strain ROT2, hits give low values 1 | locus YBR231C, strain swc5, hits give low values 1 | locus YBR279W, strain paf1, hits give low values 0.993 | locus YCL011C, strain gbp2, hits give low values 1.01 | locus YCL016C, strain dcc1, hits give low values 1.01 | locus YCL029C, strain bik1, hits give low values 1.01 | locus YCL061C, strain MRC1 (second series), hits give low values 0.987 | locus YCL061C, strain MRC1, hits give low values 1.01 | locus YCL069W, strain vba3, hits give low values 1.01 | locus YCR088W, strain abp1, hits give low values 1 | locus YDL005C, strain med2, hits give low values 0.986 | locus YDL035C, strain GPR1, hits give low values 1.01 | locus YDL040C, strain nat1, hits give low values 1.01 | locus YDL074C, strain BRE1, hits give low values 0.959 | locus YDL101C, strain DUN1, hits give low values 1 | locus YDL134C, strain PPH21, hits give low values 1.01 | locus YDL185W, strain tfp1, hits give low values 1.02 | locus YDL192W, strain arf1, hits give low values 1.01 | locus YDR001C, strain nth1, hits give low values 1.01 | locus YDR069C, strain doa4, hits give low values 0.994 | locus YDR101C, strain arx1, hits give low values 1.01 | locus YDR137W, strain rgp1, hits give low values 1.07 | locus YDR150W, strain NUM1, hits give low values 0.994 | locus YDR159W, strain sac3, hits give low values 1.01 | locus YDR162C, strain NBP2, hits give low values 0.993 | locus YDR195W, strain ref2 0.996 | locus YDR297W, strain sur2, hits give low values 1.01 | locus YDR318W, strain mcm21, hits give low values 1.02 | locus YDR334W, strain swr1, hits give low values 1.01 | locus YDR335W, strain msn5, hits give low values 1 | locus YDR363W, strain ESC2, hits give low values 0.998 | locus YDR388W, hits give low values 1.01 | locus YDR392W, strain spt3, hits give low values 0.966 | locus YDR502C, strain sam2, hits give low values 1.01 | locus YEL003W, strain gim4, hits give low values 0.981 | locus YEL037C, strain rad23, hits give low values 0.999 | locus YEL061C, strain CIN8 (second series), hits give low values 1.01 | locus YEL061C, strain CIN8, hits give low values 1 | locus YER002W, strain NOP16, hits give low values 1.01 | locus YER015W, strain faa2, hits give low values 1 | locus YER016W, strain bim1, hits give low values 0.998 | locus YER110C, hits give low values 1.01 | locus YER111C, strain swi4, hits give low values 1 | locus YER155C, strain BEM2 (second series), hits give low values 1.01 | locus YER155C, strain BEM2, hits give low values 1.01 | locus YER167W, strain BCK2, hits give low values 1 | locus YFR010W, strain ubp6, hits give low values 1 | locus YGL078C, strain dbp3, hits give low values 1 | locus YGL086W, strain mad1, hits give low values 0.994 | locus YGL167C, strain pmr1, hits give low values 1.01 | locus YGL173C, strain kem1, hits give low values 0.994 | locus YGL227W, strain vid30, hits give low values 1.02 | locus YGL240W, strain doc1, hits give low values 0.994 | locus YGL248W, strain PDE1, hits give low values 1 | locus YGL253W, strain hxk2, hits give low values 1.01 | locus YGR078C, strain PAC10, hits give low values 1 | locus YGR135W, strain pre9, hits give low values 1 | locus YGR252W, strain gcn5, hits give low values 0.902 | locus YHR013C, strain ard1, hits give low values 0.986 | locus YHR027C, strain rpn1, hits give low values 0.997 | locus YHR030C, strain SLT2, hits give low values 1 and 0.992 | locus YHR079C, strain IRE1 (second series), hits give low values 1.02 | locus YHR079C, strain IRE1, hits give low values 0.973 | locus YHR094C, strain hxt1, hits give low values 1 | locus YHR129C, strain ARP1, hits give low values 1.01 | locus YHR142W, strain chs7, hits give low values 1.01 | locus YHR200W, strain rpn10, hits give low values 1.01 | locus YIL066C, strain RNR3, hits give low values 1.01 | locus YIL073C, strain SPO22, hits give low values 1.05 | locus YIL125W, strain kgd1, hits give low values 0.994 | locus YIR030C, strain dcg1, hits give low values 1.02 | locus YJL092W, strain hpr5, hits give low values 1.01 | locus YJL095W, strain BCK1 (second series), hits give low values 1.01 | locus YJL095W, strain BCK1, hits give low values 0.983 and 0.99 | locus YJL115W, strain asf1, hits give low values 0.992 | locus YJL129C, strain trk1, hits give low values 0.986 | locus YJL134W, strain LCB3, hits give low values 1 | locus YJL154C, strain vps35, hits give low values 1 | locus YJL164C, strain tpk1, hits give low values 0.991 | locus YJL166W, strain qcr8, hits give low values 1.01 | locus YJL168C, strain set2, hits give low values 1.01 | locus YJL187C, strain SWE1 (second series), hits give low values 1 | locus YJL187C, strain SWE1, hits give low values 1.01 | locus YJR043C, strain POL32, hits give low values 0.995 | locus YJR066W, strain TOR1, hits give low values 0.952
